The values that follow come from PubChem BioAssay AID686977 (Southern Research Specialized Biocontainment Screening …, 2013).

The campaign covered roughly 9,400 compounds. Fewer than 10 were called active. About 5% were inconclusive and are not listed. Only a sample is shown. Potency and affinity values are given separately. Values without a mark were called inactive. The rule behind the calls is not given here.

This test can be described thus: Vibrio cholerae quorum sensing activators, luminescence (AID 686977). The conditions noted are these: V. cholerae quorum sensing reporter, 6 h, active compounds read high; dose 50, dose unit µM unless noted.
In the case of `CCOC(=O)/C(C#N)=C\c1ccc(N2CCN(C)CC2)cc1`, the luminescence is 0.

For the molecule `CCOC(=O)C1CCN(C(=O)C2CCN(S(=O)(=O)c3cccc4cccnc34)CC2)CC1`, the luminescence is 0.

Consider `Cc1n[nH]c(=S)c2nn(-c3ccccc3F)c(C)c12`, for which the luminescence is 0.

For `Cn1c(C(=O)N2CCN(Cc3ccc4c(c3)OCO4)CC2)cc2c(=O)n(C)c3ccccc3c21`, the luminescence was 0.

Consider `CCC(Cc1ccccc1)NC(=O)CN1C(=O)CSc2ncccc21` (stereo not drawn), for which the luminescence is 0.

Regarding `OCCN1CCN(c2ncnc3ccc(Br)cc23)CC1`, the luminescence was 200.

Take `CC1=CC(C)(C)N(S(=O)(=O)c2ccc(F)cc2)c2ccccc21`: the luminescence is 0.

On to `COc1ccc(C(=O)Nc2cc3c(cc2C#N)OCO3)cc1S(=O)(=O)NCc1ccco1`, for which the luminescence is 0.

As to `CCOC(=O)c1c(C)nc2ccccc2c1C`, the luminescence was 40.

On to `CCc1nn(CC(=O)NCCCN2CCc3ccccc3C2)c(=O)c2cc3sccc3n12`, for which the luminescence is 0.

Consider `COc1ccc(-n2nnnc2SCC#CCO)cc1`, for which the luminescence was 0.

Regarding `Cc1nnc(SCC(=O)NCc2ccco2)n1Cc1ccccc1`, the luminescence is 0.

As to `CC(C)OC(=O)CSc1nnc(-c2ccccc2)n1N`, the luminescence was 40.

Take `O=c1c2ccccc2nnn1CSc1nnc(-c2cccnc2)n1-c1ccccc1F`: the luminescence was 0.

Turning to `O=[N+]([O-])c1cc(-c2cnc3ccccc3n2)ccc1Oc1ccc(F)cc1`, the luminescence is 40.

Consider `Cc1ccc(CN(C)C(=O)C2CCCN2C(=O)c2cccs2)o1` (stereo not drawn), for which the luminescence is 320.

As for `CCn1cc(S(=O)(=O)CC(=O)Nc2cc(C)on2)c2ccccc21`, the luminescence is 0.

As to `CCCCN(C(=O)c1cnc2n(c1=O)CCS2)c1ccccc1`, the luminescence was 0.

Turning to `CCc1nc2c(cnn2-c2ccc(F)cc2)c(=O)n1-c1ccc(N2CCC(C)CC2)cc1`, the luminescence is 0.

`O=C(NCC(c1cccnc1)N1CCN(c2ccccc2F)CC1)c1ccco1` (stereo not drawn): the luminescence was 0.

Regarding `CCC(C)NC(=O)CS(=O)Cc1nc(-c2cccc(OC)c2)oc1C` (stereo not drawn), the luminescence was 40.

With `Cc1ccc(-c2nnc(SCc3nc(N)nc(Nc4ccccc4C)n3)n2N)cc1`, the luminescence was 0.

Take `O=C(NCc1ccco1)c1nnc(Cc2ccc(Cl)cc2)o1`: the luminescence was 0.

On to `CCOC(=O)C1=C(c2ccccc2)O/C(=C(\C(=O)OC)C(F)(F)F)S1`, for which the luminescence is 40.

As for `COc1ccc(C2N(C(=O)CN3CCOCC3)CCN2S(=O)(=O)c2ccccc2)cc1` (stereo not drawn), the luminescence is 0.

For `Cc1cccc(N2CCN(C(=O)CN3CCOc4ccccc43)CC2C)c1` (stereo not drawn), the luminescence was 0.

`Cc1onc(-c2ccccc2Cl)c1C(=O)Nc1cccc(-c2nc3ncccn3c2C)c1`: the luminescence was 40.

`CC(=O)CC(c1ccccc1)S(=O)(=O)c1ccc(C)cc1` (stereo not drawn): the luminescence is 40.
